Source: PubChem BioAssay AID504834 (National Center for Advancing Translational Sciences (NCATS), 2011)
Among all 320,000 compounds or so, about 22,000 (6.9%) were called active. Not shown: some 27% with an inconclusive outcome. The sample as a whole holds a higher share of actives than the screen did. A number with no mark means an inactive call. Calls follow the shape of the dose curve; as a rule, active = well fitted inhibition curve with a large enough effect; inconclusive = small, poorly fitted or top-dose-only effect, or another doubt; inactive = no such curve, though single readings can be large or run the other way. Where a SMILES comes first, the peptide text is derived from it. [ ]: non-standard residue; d: D form. The star is where a group is joined. ξ: configuration not given here. Cbz = O=C(OCc1ccccc1)*; ξL = CC(C)CC(N)C(=O)O; ξP = O=C(O)C1CCCN1

Assay: Primary qHTS for delayed death inhibitors of the malarial parasite plastid, 96 hour incubation
Conditions: P. falciparum luciferase reporter growth; series mostly up to 28.7 µM; activity change, negative = inhibition: at the top concentration
Procedure, shortened: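 Cell-based qHTS: luciferase-tagged P. falciparum in erythrocytes (2% hematocrit, 0.05% parasitemia final) incubated with compounds for 96 hours, 37 C, 5% CO2; luciferase detection reagent then added and luminescence measured.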
% is scaled to controls: 0 for no effect and ±100 for the full control effect; potency is read from the fitted curve at half-maximal effect.

Question: Which “activity change, negative = inhibition” value does the source give for `O=C1[C@@H]2C(c3cccnc3)=NO[C@@H]2C(=O)N1c1ccc(Cl)cc1Cl` here?
Answer: Its value is 33.2%.

Question: Which “activity change, negative = inhibition” value does the source give for `CC(C)[C@H](NC(=O)OCc1ccccc1)C(=O)OCc1ccccc1` here?
Answer: The value was 19.1%.

Question: With `COc1ccc(C2NC(=O)C(=O)/C2=C(\O)c2ccc(Cl)cc2)cc1OC` (stereo not given) as the compound, how does the “activity change, negative = inhibition” value read?
Answer: Its value is -2.4%.

Question: With `CC1CCc2[nH]c3ccc(C(=O)N(C)CC(=O)Nc4cccc(F)c4)cc3c2C1` (stereo not given) as the compound, how does the “activity change, negative = inhibition” value read?
Answer: Its value is -0.213%.

Question: Which Potency does the source give for `CCCN(CC(=O)Nc1ccccc1C)C(=O)c1ccc2[nH]c3c(c2c1)CC(C)CC3` (stereo not given) here?
Answer: Its Potency is 13.1 µM (active).

Question: For `CCCN(CC(=O)Nc1ccc(C(N)=O)cc1)CC(=O)Nc1ccccc1C`, which “activity change, negative = inhibition” value is on record?
Answer: Its value is 3.33%.

Question: For `O=C(OCc1nnc(-c2ccccc2)o1)c1cc(=O)[nH]c2ccccc12`, which “activity change, negative = inhibition” value is on record?
Answer: The value was 10.2%.

Question: For `CCc1nnc(NC(=O)CSCc2cc(=O)n3cc(C)sc3n2)s1`, which “activity change, negative = inhibition” value is on record?
Answer: The value was 29.2%.

Question: For `CC(NCCc1ccc(S(N)(=O)=O)cc1)C(=O)NCc1ccccc1` (stereo not given), which “activity change, negative = inhibition” value is on record?
Answer: Its value is -7.88%.

Question: With `CC(=O)c1cccc(NC(=O)C2COc3ccccc3O2)c1` (stereo not given) as the compound, how does the Potency read?
Answer: Its Potency is 2.62 µM (active).

Question: Which “activity change, negative = inhibition” value does the source give for `CC(=O)c1cccc(NC(=O)C2CCN(C(=O)c3ccccc3Cl)CC2)c1` here?
Answer: Its value is -21.5%.

Question: For `O=C(Nc1nc2c(F)cc(F)cc2s1)C1COc2ccccc2O1` (stereo not given), which “activity change, negative = inhibition” value is on record?
Answer: Its value is -7.95%.

Question: With `O=C(Nc1nc(-c2ccncc2)cs1)C1COc2ccccc2O1` (stereo not given) as the compound, how does the “activity change, negative = inhibition” value read?
Answer: The value was 5.96%.

Question: Which “activity change, negative = inhibition” value does the source give for `COc1ccc(NC(=O)CC2COc3ccccc3O2)c(OC)c1` (stereo not given) here?
Answer: The value was 245%.

Question: Which Potency does the source give for `COc1ccc(NC(=O)C2COc3ccccc3O2)cc1` (stereo not given) here?
Answer: The Potency was 1.17 µM (active).

Question: With `CCNC(=S)N(CCN(CC)CC)Cc1cc2cc3c(cc2[nH]c1=O)OCCO3` as the compound, how does the “activity change, negative = inhibition” value read?
Answer: The value was -17.8%.

Question: Which “activity change, negative = inhibition” value does the source give for `O=C(/C=C/c1cccc([N+](=O)[O-])c1)N1CCN(Cc2ccccc2)CC1` here?
Answer: Its value is 16.1%.

Question: For `Clc1ccc(C[n+]2cc(-c3ccccc3)n3c2CCC3)cc1`, which Potency is on record?
Answer: The Potency was 0.586 µM (active).

Question: Which Potency does the source give for `Clc1ccc(C[n+]2cc(-c3ccc(Cl)cc3)n3c2CCC3)cc1` here?
Answer: The Potency was 0.37 µM (active).

Question: Which “activity change, negative = inhibition” value does the source give for `COc1ccc(C(=O)NCC2CCCCC2)cc1S(=O)(=O)N1CCCC1` here?
Answer: Its value is -107%.

Question: With `O=C(Nc1ccc2ccccc2c1)Nc1ccc2snnc2c1` as the compound, how does the Potency read?
Answer: The Potency was 4.65 µM (active).

Question: Which Potency does the source give for `O=c1c(-c2cccc(Cl)c2)c[nH]n1-c1ccccc1` here?
Answer: Its Potency is 7.38 µM (active).

Question: With `CCOC(=O)C1=C(C)NC(=O)NC1c1ccccc1` (stereo not given) as the compound, how does the “activity change, negative = inhibition” value read?
Answer: Its value is -18.4%.

Question: For `O=C1CCN(CCCc2ccccc2)CCN1CCO`, which “activity change, negative = inhibition” value is on record?
Answer: The value was 5.15%.

Question: Which “activity change, negative = inhibition” value does the source give for `Cc1ccccc1NC(=O)NCC1CCN(Cc2cccc(Cl)c2)CC1` here?
Answer: Its value is 27.4%.

Question: With `COC(=O)c1cc(NC(=O)c2ccco2)ccc1N1CCOCC1` as the compound, how does the “activity change, negative = inhibition” value read?
Answer: Its value is 71.2%.

Question: For `O=C(CC1C(=O)NCCN1CC(c1ccccc1)c1ccccc1)NCC1CCOCC1` (stereo not given), which “activity change, negative = inhibition” value is on record?
Answer: Its value is 63.7%.

Question: With `C/C(=N\NC(=O)c1cccnc1)c1ccc(-c2ccccc2)cc1` as the compound, how does the “activity change, negative = inhibition” value read?
Answer: The value was 35.5%.

Question: With `COc1ccc(OC)c(NC(=O)C2CCCN2S(=O)(=O)c2cccc3nsnc23)c1` (stereo not given) as the compound, how does the Potency read?
Answer: The Potency was 13.1 µM (active).

Question: For `CC(NCc1cccs1)C(=O)Nc1cc(Cl)cc(Cl)c1` (stereo not given), which “activity change, negative = inhibition” value is on record?
Answer: The value was -2.74%.

Question: Which Potency does the source give for `Cc1ccc(-c2nc(CS(=O)(=O)CC(=O)NCc3ccc4c(c3)OCO4)c(C)o2)cc1` here?
Answer: Its Potency is 14.7 µM (active).

Question: With `Cc1ccc(N2CC(C(=O)Nc3ccc(S(=O)(=O)N4CCCC4)cc3)CC2=O)cc1C` (stereo not given) as the compound, how does the “activity change, negative = inhibition” value read?
Answer: Its value is 49.4%.

Question: For `Cc1cccc(OCCC(=O)OCc2csc(CC(=O)Nc3ccccc3C)n2)c1`, which “activity change, negative = inhibition” value is on record?
Answer: Its value is -1.27%.

Question: With `COc1cc(C2C(C(=O)c3ccco3)=C(O)C(=O)N2c2cc(C)on2)ccc1OCc1ccccc1` (stereo not given) as the compound, how does the “activity change, negative = inhibition” value read?
Answer: The value was -4.61%.

Question: With `NC1=C([N+](=O)[O-])C(c2ccccc2)C2=C(CCCC2=O)O1` (stereo not given) as the compound, how does the “activity change, negative = inhibition” value read?
Answer: The value was 0.515%.

Question: Which “activity change, negative = inhibition” value does the source give for `O=C(Cc1cccc2ccccc12)NNC(=O)Nc1ccc(Cl)cc1` here?
Answer: The value was 0.722%.

Question: With `O=S(=O)(NC1CCN(S(=O)(=O)c2ccc3c(c2)OCCO3)CC1)c1c(F)cccc1F` as the compound, how does the Potency read?
Answer: The Potency was 11.7 µM (active).

Question: With `Cc1nn(CC(=O)N2CCCCC2)c(=O)c2nn(-c3ccccc3)c(C)c12` as the compound, how does the “activity change, negative = inhibition” value read?
Answer: Its value is -25.7%.

Question: With `O=C(c1cccc(Br)c1)N1CCN(C2=NS(=O)(=O)c3ccccc32)CC1` as the compound, how does the “activity change, negative = inhibition” value read?
Answer: Its value is 24.3%.

Question: For `Cc1cccc(C)c1NC(=O)CSc1nc2c([nH]1)c(=O)n(C)c(=O)n2C`, which “activity change, negative = inhibition” value is on record?
Answer: The value was -3.18%.

Question: With `CC1(c2nnc(Cc3ccccc3)o2)CC(c2ccccc2F)=NO1` (stereo not given) as the compound, how does the “activity change, negative = inhibition” value read?
Answer: The value was 67.6%.

Question: Which “activity change, negative = inhibition” value does the source give for `CN(CC(=O)Nc1ccccc1C(F)(F)F)C(=O)Cc1ccccc1F` here?
Answer: The value was 3.57%.

Question: Which “activity change, negative = inhibition” value does the source give for `Cc1oc2cc(Br)c(O)c(Br)c2c1C(=O)c1ccccc1` here?
Answer: The value was 14.3%.

Question: Which “activity change, negative = inhibition” value does the source give for `CCOC(=O)c1ccc(N2C(=O)CC(N3CC(C)OC(C)C3)C2=O)cc1` (stereo not given) here?
Answer: Its value is 7.59%.

Question: With `O=C(Nc1cc(C(F)(F)F)ccc1Cl)c1cc(C2CC2)on1` as the compound, how does the “activity change, negative = inhibition” value read?
Answer: The value was -29.2%.

Question: With `CCCCCNC(=O)C1c2ccccc2Oc2ccccc21` as the compound, how does the “activity change, negative = inhibition” value read?
Answer: The value was 0%.

Question: Which “activity change, negative = inhibition” value does the source give for `CC(=O)O[C@H]1CC[C@@]2(C)[C@@H](CC[C@@H]3[C@@H]2CC[C@]2(C)[C@@H](C(C)(C)O)C[C@@H]32)C1` here?
Answer: Its value is -8.75%.

Question: With `COc1ccc(CCNC(=O)CCn2c(=O)oc3ccccc32)cc1OC` as the compound, how does the “activity change, negative = inhibition” value read?
Answer: The value was -20.2%.

Question: Which Potency does the source give for `CN(C)N1C(N)=C(C#N)C(c2ccc(Br)cc2)C2=C1CCCC2=O` (stereo not given) here?
Answer: The Potency was 2.94 µM (active).

Question: Which “activity change, negative = inhibition” value does the source give for `CCOc1cc(C)ccc1OCc1nnc(SCC(=O)Nc2cccc(C(=O)O)c2)n1-c1ccccc1` here?
Answer: Its value is 45%.

Question: Which “activity change, negative = inhibition” value does the source give for `O=C(C1CCCN(S(=O)(=O)c2ccccc2)C1)N1CCN(c2ccc(F)cc2)CC1` (stereo not given) here?
Answer: Its value is 107%.

Question: For `COc1ccc(N=Nc2c(-c3ccc(OC)cc3)[nH]oc2=O)cc1`, which “activity change, negative = inhibition” value is on record?
Answer: Its value is 12.5%.

Question: For `C=CCNC(=S)N/N=C/c1ccc(C)s1`, which Potency is on record?
Answer: The Potency was 4.65 µM (active).

Question: With `O=C(COC(=O)c1ccccc1Cl)NC1CCCCCCC1` as the compound, how does the “activity change, negative = inhibition” value read?
Answer: Its value is 22.8%.

Question: For `CC(=O)OC(COc1ccc(F)cc1)Cn1cnc2ccccc21` (stereo not given), which “activity change, negative = inhibition” value is on record?
Answer: Its value is -11.5%.

Question: For `O=C(NCCNc1ccc([N+](=O)[O-])cc1Cl)c1ccccc1F`, which “activity change, negative = inhibition” value is on record?
Answer: The value was -45.8%.

Question: With `CCN(CC)CCCNC(=O)COc1ccc2oc3c(c2c1)CCCC3` as the compound, how does the “activity change, negative = inhibition” value read?
Answer: Its value is -26%.

Question: With `O=C(c1cc2ccccc2o1)N1CCN(S(=O)(=O)c2ccc(Cl)s2)CC1` as the compound, how does the Potency read?
Answer: The Potency was 11.7 µM (active).

Question: For `CC(C)CC(NC(=O)C1CCCN1C(=O)[C@@H](C)NC(=O)OCc1ccccc1)C(=O)NCC(N)=O` (stereo not given in full) (Cbz-[dA][ξP][ξL]G-NH2), which “activity change, negative = inhibition” value is on record?
Answer: Its value is 19.9%.

Question: For `O=C(Nc1ccccc1)N1CCC(C(=O)N2CCN(Cc3ccccc3)CC2)CC1`, which “activity change, negative = inhibition” value is on record?
Answer: The value was -19.7%.

Question: With `Cc1cccc(CN2CCC(CNC(=O)Nc3ccc(F)c(Cl)c3)CC2)c1` as the compound, how does the “activity change, negative = inhibition” value read?
Answer: The value was 6.46%.

Question: With `COc1ccc(CNC(=O)COC(=O)c2c(C)nn(-c3ccccc3)c2C)cc1OC` as the compound, how does the “activity change, negative = inhibition” value read?
Answer: Its value is 53.4%.

Question: For `Cc1cccc(C(=O)NCCCN2CCCC2=O)c1`, which “activity change, negative = inhibition” value is on record?
Answer: The value was 32.3%.

Question: Which “activity change, negative = inhibition” value does the source give for `CC(Sc1nnc(COc2ccccc2)n1-c1ccccc1)C(=O)O` (stereo not given) here?
Answer: Its value is -4.37%.

Question: With `Cc1cccc(-n2c(SCC(=O)Nc3cccc(S(=O)(=O)NC4=NCCCCC4)c3)nc3ccccc3c2=O)c1C` as the compound, how does the Potency read?
Answer: The Potency was 5.22 µM (active).
